Assay outcomes from PubChem BioAssay.
aSyn yeast inh: inhibitors of alpha-synuclein toxicity in yeast. Potency, µM (series often up to 46.1 µM), for inactives: top-dose growth rescue (activation), actives largely listed as activators. Yeast expressing alpha-synuclein, growth rescue, BacTiter-Glo, 24 h. 370,000 tested, 0.14% active; note: % of control where 0% means no effect; nearly all actives have a fitted effect of over 65% in size
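Galactose-induced alpha-syn yeast (OD600=0.02, raffinose-pregrown) + pinned cpd, 24 hr, 30 deg C; growth by BacTiter-Glo luminescence. Growth restoration scores as activation.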
Abeta rescue: restores growth of yeast expressing A-beta42 peptide | AID 1347071 | 410,000 tested, 0.063% active | yeast expressing A-beta42, growth rescue, OD600, 48 h; response scale: 0% DMSO, 100% iron-clioquinol control | Potency, µM (series often up to 46.1 µM), usual class: activators; note: nearly all actives have a fitted effect of over 55% in size
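Growth rescue measured by 600 nm absorbance after 48 h yeast culture at 30 C with compound. Values normalized between DMSO and an equimolar ferric chloride plus clioquinol control.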
FUS suppressor: rescues growth of FUS-expressing yeast | S. cerevisiae FUS-expressing, growth rescue, OD600, 24 h | Potency, µM (series often up to 76.6 µM), actives largely listed as activators | 390,000 tested, 0.24% active | AID 1347120;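 note: plate controls were DMSO vehicle for no effect and reference control for full effect; nearly all actives have a fitted effect of over 55% in size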
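Absorbance at 600 nm, taken 24hr after compound addition, measured rescue of FUS-yeast growth at 30C. Induction used 2% galactose with seeding at OD 0.005. Controls: CP55940 from 92uM final, DMSO only.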
TDP-43 yeast inh: rescues yeast growth from TDP-43 toxicity | TDP-43 expressing yeast growth rescue, BacTiter-Glo, 24 h | Potency, µM (titrated, usually from 46.1 µM), inactives show at the highest dose growth rescue (activation), most hits filed as activators | 410,000 tested, 1.8% active; note: % of control where 0% means no effect; nearly all actives have a fitted effect of over 50% in size
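Readout is BacTiter-Glo luminescence of cell growth, so inhibitors register as activators. TDP-43-expressing yeast at OD600=0.02 in galactose medium, after raffinose pregrowth to mid-log, were incubated with compound for 24 hr at 30 deg C.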
Starred values were filed as active, the others as inactive. The list is not random: actives were taken first. Their share in the collection is about 2.1%. Calls come from the whole dose curve; as a rule, active = well fitted curve in the direction sought with a large enough effect; inconclusive = small, poorly fitted or top-dose-only effect, or another doubt; inactive = no such curve, though single readings can be large; an effect the other way counts as inactive or inconclusive. Potency is the fitted concentration of half-maximal effect.

How did OC(c1ccc(F)c(F)c1)c1nc(-c2cnc3ccccc3c2)cs1 (stereo not drawn) do in these assays?
aSyn yeast inh: 10.3%; Abeta rescue: inactive; FUS suppressor: inactive; TDP-43 yeast inh: 22.4µM*

What do the screens show for `COc1cc(OC)cc(C(=O)Nc2sc3c(c2C(N)=O)CCC3)c1`?
aSyn yeast inh: 3.55µM*; Abeta rescue: inactive; FUS suppressor: inactive; TDP-43 yeast inh: -12.2%

How did Cc1c(Cl)cccc1-n1c(CCC(=O)O)ccc1-c1cccs1 do in these assays?
Abeta rescue: inactive; FUS suppressor: inconclusive; TDP-43 yeast inh: inconclusive

How did CCOC(=O)c1cnc2ccc(OCC)cc2c1N1CCN(c2cccc(Cl)c2)CC1 do in these assays?
Abeta rescue: inactive; FUS suppressor: inconclusive; TDP-43 yeast inh: 20µM*

Results for COc1ccc(-c2nc3scc(CCNS(=O)(=O)c4ccc(F)cc4C)n3n2)cc1 ?
Abeta rescue: inactive; FUS suppressor: inactive; TDP-43 yeast inh: 22.3%

How did CC(=O)c1sc(NC(=O)c2ccc(Br)o2)nc1C do in these assays?
aSyn yeast inh: -1.8%; Abeta rescue: inactive; FUS suppressor: inactive; TDP-43 yeast inh: 11.2µM*

Results for COc1ccc(OCc2nnnn2-c2ccccc2)cc1 ?
aSyn yeast inh: 7.0%; Abeta rescue: inactive; FUS suppressor: inactive; TDP-43 yeast inh: 7.2%

How did Fc1ccc(C2Nc3cccc4cccc(c34)N2)cc1 do in these assays?
aSyn yeast inh: -7.6%; Abeta rescue: inactive; FUS suppressor: inactive; TDP-43 yeast inh: -4.5%

Results for CC1(C(=O)NCc2ccc(F)c(F)c2)Cc2c(-c3cccc(C(F)(F)F)c3)ccnc2O1 (stereo not drawn) ?
aSyn yeast inh: inconclusive; Abeta rescue: inactive; FUS suppressor: inactive; TDP-43 yeast inh: 0.0%

Results for Cc1ccc(NC(=O)COc2ccccc2)cc1Cl ?
aSyn yeast inh: -5.8%; Abeta rescue: inactive; FUS suppressor: inactive; TDP-43 yeast inh: inconclusive

Results for COc1ccccc1N1CCN(C(=O)c2nc(SC)ncc2Cl)CC1 ?
Abeta rescue: inactive; FUS suppressor: inactive; TDP-43 yeast inh: 35.5µM*

Results for O=c1[nH]nc(CNc2ccc(OC(F)(F)F)cc2)c2ccccc12 ?
aSyn yeast inh: -4.6%; Abeta rescue: inactive; FUS suppressor: inactive; TDP-43 yeast inh: 14.1µM*

How did CC1Cc2ccccc2N1C(=S)NC(=O)C1(C)CC1(Cl)Cl (stereo not drawn) do in these assays?
aSyn yeast inh: -5.7%; Abeta rescue: 12.6µM*; FUS suppressor: inactive; TDP-43 yeast inh: inconclusive

Results for CNC(=S)/N=C/NOCc1ccc(Cl)cc1Cl ?
aSyn yeast inh: -21.1%; Abeta rescue: inactive; FUS suppressor: inactive; TDP-43 yeast inh: 10µM*

How did COc1ccc2c(c1)CC/C(=C/c1ccncc1)C2=O do in these assays?
aSyn yeast inh: -2.4%; Abeta rescue: inactive; FUS suppressor: inactive; TDP-43 yeast inh: 0.8%

Results for CC1=CC(C)(C)NC(=S)N1C(C)c1ccccc1 (stereo not drawn) ?
aSyn yeast inh: -7.1%; Abeta rescue: 10µM*; FUS suppressor: inactive; TDP-43 yeast inh: 14.7%

Results for COc1ccc(-c2csc(Nc3ncccc3C)n2)cc1OC ?
aSyn yeast inh: -29.8%; Abeta rescue: inactive; FUS suppressor: inactive; TDP-43 yeast inh: 14.1µM*

Results for COc1ccccc1OCC(=O)OC/C(O)=C(\C#N)c1nc2ccccc2[nH]1 ?
aSyn yeast inh: -0.5%; Abeta rescue: inactive; FUS suppressor: inactive; TDP-43 yeast inh: 14.8%

How did O=C1c2ccccc2NC(c2ccc(F)cc2)N1Cc1ccccc1 (stereo not drawn) do in these assays?
aSyn yeast inh: 1.9%; Abeta rescue: inactive; FUS suppressor: inactive; TDP-43 yeast inh: 20µM*

How did Cc1cc(=O)oc2cc(O)ccc12 do in these assays?
aSyn yeast inh: -7.8%; Abeta rescue: inactive; FUS suppressor: inactive; TDP-43 yeast inh: 11.7%

Results for COc1ccc(C(=O)c2sc(Nc3ccccc3)nc2C)cc1 ?
aSyn yeast inh: 12.0%; Abeta rescue: inactive; FUS suppressor: inactive; TDP-43 yeast inh: 25.1µM*

What do the screens show for `CCC(C)NC(=O)c1ccc2c(c1)N=C(C)c1cc(C)ccc1S2` (stereo not drawn)?
Abeta rescue: inactive; FUS suppressor: inconclusive; TDP-43 yeast inh: -9.2%

What do the screens show for `COc1ccc(NC(=O)C2CCCN(c3ncccn3)C2)cc1` (stereo not drawn)?
aSyn yeast inh: -7.0%; Abeta rescue: inactive; FUS suppressor: inactive; TDP-43 yeast inh: 5.9%

What do the screens show for `COc1ccc(OCCn2cc(C(=O)c3ccco3)c3ccccc32)cc1`?
Abeta rescue: inconclusive; FUS suppressor: inactive; TDP-43 yeast inh: 17.8µM*

How did Cc1ccccc1NC1=CC(=O)CC(C)(C)C1 do in these assays?
aSyn yeast inh: -1.5%; Abeta rescue: inactive; FUS suppressor: inactive; TDP-43 yeast inh: -14.7%

How did O=C(Nc1cccc([N+](=O)[O-])c1)c1cccc(C(=O)Nc2cccc([N+](=O)[O-])c2)c1 do in these assays?
aSyn yeast inh: 0.2%; Abeta rescue: inactive; FUS suppressor: inactive; TDP-43 yeast inh: 13.8%

What do the screens show for `CC(=O)Nc1ccc(NCN2C(=O)C3C4CCC(C4)C3C2=O)cc1` (stereo not drawn)?
aSyn yeast inh: 3.7%; Abeta rescue: inactive; FUS suppressor: inactive; TDP-43 yeast inh: 25.1µM*

How did O=C(c1ccco1)N1CCN(c2c([N+](=O)[O-])nn(-c3ccc(Cl)cc3)[n+]2[O-])CC1 do in these assays?
aSyn yeast inh: 2.2%; Abeta rescue: inactive; FUS suppressor: inactive; TDP-43 yeast inh: -4.5%

How did COc1ccc(NC(=O)C(C)n2nc(-c3cc(C)ccc3C)c3c(c2=O)CCCC3)cc1 (stereo not drawn) do in these assays?
Abeta rescue: inactive; FUS suppressor: inactive; TDP-43 yeast inh: 0.0%

What do the screens show for `Cc1nc2c3cc(F)ccc3n(Cc3ccccc3F)c2s1`?
aSyn yeast inh: -19.2%; Abeta rescue: inactive; FUS suppressor: inactive; TDP-43 yeast inh: 11.2µM*

Results for COc1ccc(Cl)cc1NC(=O)NCCN1CCCCC1 ?
aSyn yeast inh: 0.2%; Abeta rescue: inactive; FUS suppressor: inactive

How did CCC(C)(C)n1nnnc1C(c1cccnc1)N1CCC(Cc2ccccc2)CC1 (stereo not drawn) do in these assays?
aSyn yeast inh: inconclusive; Abeta rescue: inactive; FUS suppressor: inactive; TDP-43 yeast inh: 10µM*

What do the screens show for `CS(=O)(=O)c1ncc(Cl)c(C(=O)N2CCN(c3cccc(Cl)c3)CC2)n1`?
aSyn yeast inh: 9.0%; Abeta rescue: inactive; FUS suppressor: inactive; TDP-43 yeast inh: 12.6µM*

What do the screens show for `COc1cc2nc(/C=C/c3cc(OC)c(OC)c(OC)c3)sc2cc1SC`?
aSyn yeast inh: -2.8%; Abeta rescue: inactive; FUS suppressor: inconclusive; TDP-43 yeast inh: -22.1%

How did COc1nnc(-c2ccc(N3CCCCC3)c(NC(=O)C3CCCCC3)c2)c2ccccc12 do in these assays?
aSyn yeast inh: 0.2%; Abeta rescue: inactive; TDP-43 yeast inh: -21.7%

What do the screens show for `Cc1c(C(=O)NCc2cccnc2)oc2ccc(S(=O)(=O)N3CCC4(CC3)OCCO4)cc12`?
aSyn yeast inh: inconclusive; Abeta rescue: inactive; FUS suppressor: inactive; TDP-43 yeast inh: 0.1%
